From PubChem BioAssay
Only some compounds are listed: those with a hit (about 2.4% of all), similar ones and a draw of the others.
D2 PAM-1: human D2 receptor positive allosteric modulation. P14416. 0.23% of 360,000 active. DiscoveRx D2 beta-arrestin cells, luminescence, 90 min; 100% = 57 uM dopamine signal. potentiation, % (no concentration beside the values); in the data active = potentiation above about 50%; inconclusive = mostly about 30% to 49%
Target sequence (P14416 whole entry, looked up): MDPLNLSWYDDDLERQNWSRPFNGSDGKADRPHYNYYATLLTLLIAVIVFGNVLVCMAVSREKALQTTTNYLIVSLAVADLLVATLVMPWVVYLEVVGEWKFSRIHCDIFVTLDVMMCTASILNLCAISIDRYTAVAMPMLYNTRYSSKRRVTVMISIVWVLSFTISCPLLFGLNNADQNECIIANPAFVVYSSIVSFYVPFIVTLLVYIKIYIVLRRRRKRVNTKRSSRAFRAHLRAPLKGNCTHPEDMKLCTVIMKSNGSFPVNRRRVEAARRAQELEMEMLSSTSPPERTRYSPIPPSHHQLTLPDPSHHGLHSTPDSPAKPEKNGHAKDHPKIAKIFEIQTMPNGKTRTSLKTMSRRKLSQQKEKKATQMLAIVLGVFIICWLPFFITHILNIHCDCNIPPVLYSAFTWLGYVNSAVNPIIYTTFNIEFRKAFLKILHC
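PathHunter D2 cells, attached overnight at 37 deg C, received compound in DMSO plus dopamine at EC20 (50 nM final) for 90 min at 37 deg C. Beta-arrestin recruitment was read as luminescence after 1 h with detection reagent at ambient temperature.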
D2 ag-1: agonists of human D2 dopamine receptor (beta-arrestin). P14416. DiscoveRx PathHunter D2 beta-arrestin, luminescence, 90 min; 100% = 57 uM dopamine signal. activation, % (concentration not given with the values). 0.084% of 360,000 active. AID 624465; in the data active = activation above about 40%; inconclusive = between about 15% and that limit
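DiscoveRx PathHunter D2 beta-arrestin cells (2,100/well) attached overnight, then compound-stimulated 90 min at 37 C in HBSS/10 mM HEPES/0.1% Tween-20 buffer; beta-galactosidase complementation read by luminescence after 1 h at ambient temperature. Dopamine 57 uM final (EC100) as control.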
D2 PAM-2: positive allosteric modulators of human D2 dopamine receptor. 0.34% of 340,000 active. potentiation, % at 10 µM. HEK293 T-REx D2, calcium flux, EC20 dopamine potentiation;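 active = potentiation over 3 SD above the plate norm, cut at about 30% in these data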; note: 0% is about no effect
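Tetracycline-induced HEK293 T-REx cells force-coupled to calcium signalling expressed D2; compounds were pin-added after a 10 s baseline, read kinetically 180 s, then an EC20 dopamine challenge followed with a further 180 s calcium read.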
D2 antag: D2 dopamine receptor (human) antagonism | inhibition, % at 10 µM | P14416 | 2% of 340,000 active | HEK293 TREx D2 cells, calcium flux, dopamine EC80; in the data active = inhibition above about 30%; inactive = below that, where a call was filed; note: 0% is about no effect
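In this primary screen, negative modulation is detected by tracking calcium flux after an EC80 dopamine challenge in inducible HEK293 T-REx D2 cells preexposed to test compound for 180 s.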
D2 ag-2: activates the human D2 dopamine receptor | P14416 | HEK293 T-REx D2 cells, calcium flux agonist mode | activation, % at 2 µM | 0.53% of 340,000 active;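 active = activation over 3 SD above normal in the single-dose calcium agonist read, cut at about 30% in these data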; note: 0% is about no effect
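Agonism scored from kinetic calcium signal (1 read/sec, 180 s) following compound pin transfer, after a 10 s baseline. Cells: HEK293 Trex line expressing inducible D2 receptor coupled to calcium, dye-loaded after overnight culture at 30 C.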
* marks the source's active call; other numbers are inactive results; ? = inconclusive; . = no result shown.

SMILES	D2 PAM-1	D2 ag-1	D2 PAM-2	D2 antag	D2 ag-2
Nc1nc(-c2ccccc2)c(-c2ccccc2)n1N	-3	-6	-2	-11	2
CCN(CCCNC(=O)c1cc2cc3cc(C)ccc3nc2s1)c1cccc(C)c1	.	.	1	.	0
NNC(=O)CN1C(c2cccc(Cl)c2)=Nc2ccc(Br)cc2C1c1ccccc1 (stereo not given)	-42	-1	-21	34*	1
CCOc1ccc2c(c1)C(C)=CC(C)(C)N2C(=O)Nc1ccccc1	14	6	34*	2	0
Cc1csc(NC(=O)C2CC(=O)N(c3ccc(C)c(C)c3)C2)n1 (stereo not given)	5	-5	-9	51*	1
Cc1cc(N2CCC(C)CC2)nc2ccc(NC(=O)Cc3c(F)cccc3Cl)cc12	.	.	30	.	1
c1nnc(-c2ccc3c(c2)OCO3)o1	5	4	-2	31*	1
CC1(c2ccccc2)NC(=O)N(CC(=O)N2CCOCC2)C1=O (stereo not given)	-16	-3	-3	0	0
COc1ccc(N2CCN(C(=O)c3c(C)oc4ncn(CC(C)C)c(=O)c34)CC2)cc1	.	.	2	.	0
COc1cc(C)ccc1OCC(=O)OCC(=O)NCC1CCCCC1	-2	0	.	.	.
Nc1c2c(nc3ccn(-c4ccccc4)c(=O)c13)CCCCC2	-16	-1	-11	6	1
O=c1[nH]c(SCc2c(F)cccc2Cl)nc2c1CCC2	.	.	-2	.	.
COc1cccc(C(=O)Nc2cccc(OCc3cc(=O)n4cc(C)ccc4n3)c2)c1	.	.	10	.	-1
Cc1ccc(OCCCCN2CCC(C)CC2)c(Br)c1	-39	-8	-21	107*	0
Cc1ccc(Cl)cc1N1CCN(S(=O)(=O)c2c(C(=O)N3CCOCC3)c(C)n(C)c2C)CC1	-13	2	15	38*	0
COc1ccc(OC)c(CN2CCN(C(=O)CNC(=O)c3ccc(C(C)(C)C)cc3)CC2)c1	-2	4	9	-4	0
Oc1ccccc1N1CCN(C(=S)Nc2ccc(SC(F)F)cc2)CC1	23	8	7	-10	3
COC(=O)c1cc2cc(NS(=O)(=O)c3ccc(C)cc3)ccc2s1	-9	-2	43*	-9	-2
Cc1nc2c(-c3ccccc3)c(C)[nH]n2c(=O)c1Cc1ccccc1	-13	5	-19	43*	0
COC(=O)/C(=C/Nc1ccc(O)cc1)[N+](=O)[O-]	86*	10	4	-9	0
COc1ccccc1CCNC(=O)C1CCN(c2nnc(-n3cccc3CNc3ccc(C)cc3)s2)CC1	.	.	2	.	0
O=C(COC(=O)c1ccc(S(=O)(=O)NCc2ccco2)cc1)NCc1ccc(F)cc1	-1	4	64*	-11	0
Cn1c(-c2ccccc2)c(C(=O)CCl)c2ccccc21	-9	4	39*	0	-1
O=C(COC(=O)c1ccc([N+](=O)[O-])o1)NCc1ccccc1	22	4	.	.	.
COc1ccc(OC)c(/C=N/NC(=O)CCc2n[nH]c(=O)[nH]c2=O)c1	-7	0	-2	0	-1
SMILES	D2 PAM-1	D2 ag-1	D2 PAM-2	D2 antag	D2 ag-2
Cc1cc(NC(=O)CSc2nnc(-c3cccnc3)n2Cc2ccccc2)no1	-33	-2	-5	-31	0
O=C(Nc1ccsc1C(=O)NC1CCCCC1)c1ccccc1	-12	0	2	31*	-1
CC1(C(=O)NS(=O)(=O)C2CC2)CCN(C(=O)c2cccc(Cl)c2)C1 (stereo not given)	-7	0	.	.	.
C/C(=N\NC(=O)c1nnn(-c2nonc2N)c1CN1CCCCC1)c1ccccc1O	-6	-6	-4	30*	0
O=C(COC(=O)c1ccc(S(=O)(=O)N2CCCCC2)cc1)Nc1ccccc1Cl	-25	-8	-3	3	1
COc1cccc(CC(=O)OC(C)C(=O)NCc2ccc3c(c2)OCO3)c1 (stereo not given)	3	-4	-6	55*	0
N#Cc1cccc(NC(=O)COC(=O)CCc2ccc(S(=O)(=O)N3CCOCC3)cc2)c1	3	-3	6	34*	0
COc1ccc(OC)c(NC(=O)CCN2CCN(c3ccccc3OC)CC2)c1	-79	-2	-20	72*	14
COc1ccc(CC2(CO)CCN(Cc3cnn(-c4ccccc4OC)c3)CC2)cc1	-24	-5	-16	79*	1
Cc1ccc(C)c(Cn2nc(-c3cc(C)ccc3C)ccc2=O)c1	-10	-1	-3	35*	1
CC(C)NC(=O)c1cc(C2CCCCN2C(=O)c2ccc(C#N)cc2)on1 (stereo not given)	16	-1	.	.	.
CNC(=O)c1nnc(Cc2ccc(F)cc2)o1	-2	-5	0	58*	-1
Cc1noc(/C=C/NCc2cccnc2)c1S(=O)(=O)N(C)CC(=O)N1CCc2ccccc21	-6	-3	-8	57*	-1
CN(C)S(=O)(=O)c1ccc(Cl)c(NC(=O)CN2CCC(Cc3ccccc3)CC2)c1	-26	2	-10	42*	-5
Cc1cc(C)cc(N2CC(C(=O)OCC(=O)Nc3cc(C)on3)CC2=O)c1 (stereo not given)	-5	-4	41*	15	-1
COc1cc2c(cc1OC)CN(C(=O)c1ccc3nc[nH]c3c1)CC2	2	0	-1	3	1
Cn1ncc(N=Cc2c(O)ccc3ccccc23)c1C(=O)Nc1cccc(Cl)c1	-3	4	10	-6	1
Cc1ccc(C(=O)NCCN2C3=NC[C@@H](Cc4ccccc4)N3C[C@H]2Cc2ccc(O)cc2)cc1Br	-18	2	-21	68*	0
c1cnc2ccc(C(c3nnnn3C3CCCCC3)N3CCN(C4CCCCC4)CC3)cc2c1 (stereo not given)	-5	-3	.	.	.
CCOc1ccc(CNCc2c(C(=O)O)c(C)n(Cc3ccc(C)cc3)c2C)cc1	.	.	-5	.	0
CC(=O)N1CCc2[nH]c3ccccc3c2C1	-5	-2	0	-27	0
COc1cccc(OC)c1OCCCCN1CCC(Cc2ccccc2)CC1	-22	0	-27	76*	0
O=C(c1ccc([N+](=O)[O-])o1)N1CCN(Cc2ccccc2)CC1	-22	6	3	5	0
COc1ccc(CN2CCN(Cc3c[nH]c4ccccc34)CC2)cc1OC	-28	-3	.	.	.
O=C(NCCc1ccccc1)c1ccc(CS(=O)(=O)c2ccc(Cl)cc2)o1	-12	-3	0	31*	0
Cc1ccccc1-n1nnnc1SCC(=O)c1c(N)n(C)c(=O)n(C)c1=O	-2	1	12	18	10
CC(C)(C)c1ccc(Oc2ccc(NC(=O)c3cccs3)cn2)cc1	1	2	31*	-1	9
CCn1c(CC(=O)Nc2ccccc2F)nnc1SCC(=O)NC1CCCCC1	-4	-2	-1	-18	2
O=C(O)COc1ccc2occ(C(=O)c3ccccc3)c2c1	-2	-5	7	38*	-2
